Only some compounds are listed: those with a hit (about 11% of all), similar ones and a draw of the others.
HEK293 tox = cytotoxic compounds in HEK 293 cells. HEK 293 viability, ATP luminescence (CellTiter-Glo), 48-72 h. hit rate 6.6% among 94,000. Potency, µM (titrated, usually from 115 µM), inactives show at the top dose activity change, negative = cytotoxicity, most hits filed as inhibitors; also: nearly all actives have a fitted effect of over 60% in size
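Luminescence from cellular ATP, measured with CellTiter-Glo, indicates HEK 293 viability. Cells plated at 250 cells/well are treated with compound for 48 or 72 hr at 37 degree Celsius before reagent addition.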
NIH3T3 tox = NIH 3T3 cell cytotoxicity. NIH 3T3 viability, CellTiter-Glo ATP luminescence, 48-72 h. Potency, µM (doses to about 96.7 µM), inactives show at the top dose activity change, negative = cytotoxicity, usual class: inhibitors. hit rate 4.3% among 94,000; also: nearly all actives have a fitted effect of over 55% in size
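ATP-dependent luminescence (CellTiter-Glo) served as the viability signal for NIH 3T3 cells treated with compound for 48 or 72 hr at 37 °C.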
NPR1 antag = antagonists of human natriuretic peptide receptor Npr1; P16066; HEK293 hNpr1 GloSensor cGMP, ANP-stimulated luminescence; Potency, µM (series often up to 46.3 µM), inactives show at the top dose activity change, negative = inhibition, usual class: inhibitors; hit rate 1.6% among 76,000; AID 1347048; calls by dose curve; also: nearly all actives have a fitted effect of over 60% in size
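HEK293 cells stably expressing human Npr1 and cGMP GloSensor pGS-40F, loaded 2 h with 2% GloSensor reagent, given compound 30 min at room temperature. Luminescence read before and 20 min after 0.1 nM hNppA.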
Luciferase inh = blocks purified firefly luciferase enzyme activity | P08659 | Potency, µM (titrated, usually from 115 µM), actives largely listed as inhibitors | purified P. pyralis luciferase, luminescence, biochemical | hit rate 2.5% among 76,000; also: nearly all actives have a fitted effect of over 65% in size
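Luminescence read by CCD imager after adding enzyme (10nM final) to wells holding compound, titrated in qHTS. Substrates 10uM each D-luciferin and ATP; buffer 50mM Tris acetate pH 7.5, 10mM Mg acetate, Tween-20, BSA.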
Active calls of the source: *; i = inactive; ? = inconclusive; nt = no result given; ! = not active in a repeat; [ ] = another dose, or the depositor's remark. Unless noted, calls follow the shape of the dose curve; as a rule, active = well fitted curve in the direction sought with a large enough effect; inconclusive = small, poorly fitted or top-dose-only effect, or another doubt; inactive = no such curve, though single readings can be large; an effect the other way counts as inactive or inconclusive. % is scaled to controls: 0 for no effect and ±100 for the full control effect; potency is read from the fitted curve at half-maximal effect.

SMILES	HEK293 tox	NIH3T3 tox	NPR1 antag	Luciferase inh
Cc1ccncc1-c1c(C)nn2c1N(C(=O)c1cccc(Cl)c1)CCC2	-25%[172 µM]	?	0%[70.6 µM]	i
CCn1cc(C(CC(=O)N2CCC(C)CC2)c2cccc(Cl)c2)c2ccccc21 (stereo not drawn)	40µM*	?	-16%	i
Cc1ccc(C(=O)N2CCCC(N3C(=O)c4c(c(C)nn4-c4ccccc4)C3C)C2)cc1 (stereo not drawn)	45µM*	?	nt	nt
Cn1cccc1-c1noc(C2CCN(C(=O)c3ccoc3)C2)n1 (stereo not drawn)	-18%	?	nt	nt
O=C(Cc1ccccn1)NCCNC(=O)c1ccc(-c2cncnc2)cc1	89µM*	?	nt	nt
COc1cc(CNC(=O)C23CCC=C2N(C2CCCC2)C(=O)CC3)cc(OC)c1 (stereo not drawn)	-26%	-27%	nt	nt
OC(c1cccc(C(F)(F)F)c1)c1nc(Nc2ccc(F)cc2F)n[nH]1 (stereo not drawn)	79µM*	71µM*	-26%[70.6 µM]	i
O=C(NCc1ccc(F)cc1F)C1CCN(Cc2ccccc2-c2cccnc2)CC1	?	-18%	nt	nt
CC1=NS(=O)(=O)N(Cc2ccccc2)C=C1C(=O)OCc1nc(-c2ccc(F)cc2)no1	?	?	-30%	i
Cc1ccc(CNC(=O)N2CCCC(Cc3noc(-c4ccccc4)n3)C2)cc1 (stereo not drawn)	28µM*	25µM*	4%	i
CNC(=O)[C@H]1CN(C(=O)OCC(C)C)[C@]2(C)C(=O)N(CCOC)c3ccccc3[C@H]12	?	-21%[46.1 µM]	nt	nt
COc1ccc(F)cc1-c1ccc(CN2CCCCC2C(=O)NCc2cccc(F)c2)cc1 (stereo not drawn)	?	35µM*	nt	nt
CC(C)CNC(=O)Cc1ccc(N(Cc2ccccc2)C(=O)c2ccco2)cc1	?	?	-12%	i
O=C(NCc1ccccc1F)C1CN(C2CCCC2)C(=O)N1 (stereo not drawn)	-25%[172 µM]	-23%[138 µM]	nt	nt
O=C(c1cccc(Cl)c1)N1CCN(c2cc(-c3ccc(Cl)cc3)[nH]n2)CC1	45µM*	35µM*	?	i
O=C1CN(C(=O)c2cccs2)CC(O)CN1CCc1ccccc1 (stereo not drawn)	-10%	?	nt	nt
COCC(=O)N1CC(N2C(=O)c3c(c(C)nn3-c3ccccc3)C2C)C1 (stereo not drawn)	3%	-18%	nt	nt
O=[S+]([O-])(Nc1cccnc1)c1ccc2c(c1)OCCN(Cc1cncc(F)c1)C2	-9%[172 µM]	45µM*	6%[70.6 µM]	i
O=C(C1CCCN1C(=O)C1CC1)N1CCC(c2ccccc2)CC1 (stereo not drawn)	-19%[172 µM]	-34%[138 µM]	nt	nt
O=C(NCc1ccc(F)cc1)C1CCCN1C(=O)c1cccc(-c2ccccn2)c1 (stereo not drawn)	-24%	-21%	nt	nt
COc1ccc(-c2cn3cc(C(=O)NCc4ccc(F)c(F)c4)nc3s2)cc1	13µM*	?	nt	nt
O=C(c1cccc(-c2ccccn2)c1)N1CCN(C(=O)C2CC2)CC1	-13%[172 µM]	-12%[138 µM]	nt	nt
COc1cccc(NC(=O)Cn2c(-c3cccc(Cl)c3)nc(C)c(CCO)c2=O)c1	79µM*	?	-20%	i
Cc1ccc(C(=O)N2CCC3(CC2)N=C(c2ccccc2)NO3)cc1	?	-7%	1%	i
N[C@H]1CN(S(=O)(=O)c2ccc(OC(F)F)cc2)C[C@@H]1C1CC1	i	1%	2%	i
SMILES	HEK293 tox	NIH3T3 tox	NPR1 antag	Luciferase inh
Cc1ccc(C(=O)Nc2ccc3c(N4CCOCC4)ncnc3c2)cc1F	?	11µM*	-11%	?
Cn1ncc2c(C(=O)NC3CC3)cc(-c3cccnc3)nc21	63µM*!	40µM*!	nt	nt
COc1ccccc1-c1ccnc(N[C@H]2CO[C@H]3[C@@H]2OC[C@@H]3NS(=O)(=O)c2ccc3ccccc3c2)n1	32µM*	?	?	i
COCCOC1CCOC2(CCN(C(=O)CCCc3ccccc3)CC2)C1 (stereo not drawn)	?	-15%	-11%	28µM*
O=C(NCCC1CCN(C(=O)Nc2cc(F)cc(F)c2)CC1)c1ccccc1	?	-26%	-4%	28µM*
CN(C)c1nccnc1OC1CCN(C(=O)NCCc2ccccc2)C1 (stereo not drawn)	?	-8%	3%	i
O=C(C1CCCN([S+](=O)([O-])c2cccs2)C1)N1CCC(N2CCOCC2=O)CC1 (stereo not drawn)	-8%	-7%	nt	nt
COc1ccc(CN(C)CC2CCN(CCc3ccc(F)cc3)CC2)cc1Cn1cccn1	28µM*	40µM*	-3%	i
Cc1nnc(-c2cc(-c3cnn(C)c3)ccn2)n1Cc1ccccc1	-15%[172 µM]	45µM*	6%[70.6 µM]	i
Cc1ccccc1C(=O)N1CCCC(N2C(=O)c3c(c(C)nn3-c3ccccc3)C2C(C)C)C1 (stereo not drawn)	22µM*	40µM*	nt	nt
